# Reference: PubChem BioAssay (NCI)
# The panel holds about 79,000 compounds, 15% with a hit somewhere; the sample as a whole holds those more often. Unmarked numbers belong to inactive results. Calls of active or inactive are those of the source. Rule as the data show it: active = growth inhibition above about 70%; inactive = the rest.
# Legend:
# [1] = NCI Yeast Anticancer Drug Screen. Data for the rad50 strain (AID 155);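 also: 0% = growth of vehicle-only cultures of the same strain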; settings: S. cerevisiae rad50 strain growth inhibition, stronger effect = higher value
# Method in brief: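 Readout: growth inhibition relative to vehicle-treated cultures. Compound exposure was carried out in a genetically defined yeast strain deficient in DNA damage repair.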
# [2] = NCI Yeast Anticancer Drug Screen. Data for the mec2-1 strain (AID 157); settings: S. cerevisiae mec2-1 strain, stronger effect = higher value
# Method in brief: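 Strain: mec2-1 (DNA repair/cell cycle alteration). Compound exposure, then growth measured; inhibition expressed relative to vehicle.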
# [3] = NCI Yeast Anticancer Drug Screen. Data for the sgs1 mgt1 strain (AID 161);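 also: 0% = growth of cultures given vehicle only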; settings: S. cerevisiae sgs1 mgt1 strain, stronger effect = higher value
# Method in brief: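 Mutant yeast exposed to compound; growth scored against vehicle-only wells.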
# [4] = NCI Yeast Anticancer Drug Screen. Data for the cln2 rad14 strain (AID 165);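 also: 0% = growth equal to vehicle treated cultures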; settings: S. cerevisiae cln2 rad14 strain, stronger effect = higher value
# Method in brief: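 Compounds are applied to the cln2 rad14 yeast strain, and growth is then compared with that of vehicle-treated cultures to give inhibition.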
# [5] = NCI Yeast Anticancer Drug Screen. Data for the bub3 strain (AID 167); settings: S. cerevisiae bub3 mutant strain, stronger effect = higher value
# Method in brief: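 Readout: yeast growth inhibition, expressed relative to vehicle-only wells. The test organism is a mutant strain from a panel with lesions in DNA repair or checkpoint genes.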
# [6] = NCI Yeast Anticancer Drug Screen. Data for the mlh1 rad18 strain (AID 175); settings: S. cerevisiae mlh1 rad18 strain growth inhibition, stronger effect = higher value
# Method in brief: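 Read-out is yeast growth inhibition, calculated against vehicle-only controls. The compound was applied to a strain engineered with DNA damage repair alterations.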
# [7] = at 5.0 µM (retest, dose inferred, filed as 0.5)
# [8] = at 50.0 µM (retest, dose inferred, filed as 5.0)
SMILES,"growth inhibition [1, 7] [%]","growth inhibition [1, 8]",growth inhibition ([1]; at 50.0 µM),"growth inhibition [2, 7] [%]","growth inhibition [2, 8]",growth inhibition ([2]; at 50.0 µM),"growth inhibition [3, 7] [%]","growth inhibition [3, 8]",growth inhibition ([3]; at 50.0 µM),"growth inhibition [4, 7] [%]","growth inhibition [4, 8]",growth inhibition ([4]; at 50.0 µM),"growth inhibition [5, 7] [%]","growth inhibition [5, 8]",growth inhibition ([5]; at 50.0 µM),"growth inhibition [6, 7] [%]","growth inhibition [6, 8]",growth inhibition ([6]; at 50.0 µM)
CCOC(=O)c1[nH]c2c([N+](=O)[O-])cccc2c1[N+](=O)[O-],-12,15%,97% (active),-16,16%,98% (active),-3,9%,94.8% (active),4,25%,98.6% (active),0,7%,98.8% (active),-2,37%,99% (active)
O=C(NCCl)Nc1ccccc1,-3,62%,57.7%,5,82% (active),62.8%,8,86% (active),67.9%,1,65%,17.9%,6,79% (active),67.5%,6,83% (active),66%
C[C@]12CC[C@H](O)CC1=CC[C@@H]1C2CC[C@]2(C)NC(=O)CCC12 (stereo partly drawn),-4,0%,46.9%,1,4%,40.8%,-2,16%,82.8% (active),1,0%,53%,3,4%,39.3%,-3,1%,76% (active)
C(=C1/CNC/C(=C/c2ccccc2)C1)/c1ccccc1,11,99% (active),99.5% (active),17,99% (active),99.6% (active),16,96% (active),99.5% (active),27,99% (active),99.2% (active),6,99% (active),99.3% (active),-1,97% (active),99.3% (active)
CCCCN1C(=O)C(=O)N(c2ccccc2)C1=O,-6,5%,18.2%,-7,12%,32.9%,-14,1%,8.65%,-29,-17%,73.8% (active),-21,11%,1.55%,-5,15%,16.9%
CCc1c(O)c(O)c(C(C)=O)c2c(O)c(-c3c(C)cc4c(CC)c(O)c(O)c(C(C)=O)c4c3O)c(C)cc12,-13,96% (active),94.2% (active),9,96% (active),95.3% (active),-10,96% (active),95.2% (active),-20,94% (active),92.9% (active),11,97% (active),95.7% (active),7,96% (active),95.5% (active)
